Measured values from paper PMC7862700, “An all-to-all approach to the identification of sequence-specific readers for epigenetic DNA modifications on cytosine”.

Columns and labels:
Assay in all cases: DAPPL (digital affinity profiling via proximity ligation, sequencing); 10 mM Tris-HCl pH 7.5, 50 mM NaCl, 1 mM DTT, 4% glycerol, room temperature, 30 min; GST-TFs on glutathione beads, 16-mer random dsDNA library, 0.1% formaldehyde crosslink after washing; high values mean tight binding
FEV = target: T1, FEV (Homo sapiens, UniProt Q99581 1-238); conditions: protein: recombinant; tags: N-terminal GST; dsDNA, one strand shown
T1 sequence: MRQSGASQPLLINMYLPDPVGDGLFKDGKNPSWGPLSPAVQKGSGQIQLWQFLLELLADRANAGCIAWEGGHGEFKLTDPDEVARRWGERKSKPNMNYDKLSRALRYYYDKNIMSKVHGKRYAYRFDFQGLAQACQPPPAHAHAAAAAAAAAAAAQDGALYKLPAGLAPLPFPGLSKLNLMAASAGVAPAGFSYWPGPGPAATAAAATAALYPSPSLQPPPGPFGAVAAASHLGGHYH
Procedure, shortened: (§1)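 Binding signal is each hexamer's read frequency for a factor divided by its frequency in the tag-only sample. The factors were GST-fused human transcription factors from yeast, captured on glutathione beads, DNA-barcoded and pooled with that sample. Pools were incubated with 200 nmole of a random double-stranded 16-mer DNA library in Tris/NaCl/DTT/glycerol buffer at room temperature for 30 min, then washed, crosslinked with 0.1% formaldehyde, proximity-ligated with BsaI/T4 ligase (1 h, 37 °C), PCR-amplified and sequenced on an Illumina NextSeq500.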

ETV5 = ETV5 (Homo sapiens, UniProt P41161 1-510); conditions: protein: recombinant; tags: N-terminal GST; dsDNA, one strand shown
Procedure, shortened: as §1

HSF1 = HSF1 (Homo sapiens, UniProt Q00613 1-529); conditions: protein: recombinant; tags: N-terminal GST; chain copies: 3; dsDNA, one strand shown
Procedure, shortened: as §1

SPIC = target: T2, SPIC (Homo sapiens, UniProt Q8N5J4 1-248); conditions: protein: recombinant; tags: N-terminal GST; dsDNA, one strand shown
T2 sequence: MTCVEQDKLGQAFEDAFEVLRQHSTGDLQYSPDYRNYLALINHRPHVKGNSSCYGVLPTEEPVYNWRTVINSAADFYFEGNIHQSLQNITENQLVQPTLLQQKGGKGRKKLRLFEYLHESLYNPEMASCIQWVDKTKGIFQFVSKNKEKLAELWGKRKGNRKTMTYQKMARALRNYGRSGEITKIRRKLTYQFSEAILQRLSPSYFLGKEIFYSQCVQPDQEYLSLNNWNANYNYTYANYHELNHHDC
Procedure, shortened: as §1

ELF4 = ELF4 (Homo sapiens, UniProt Q99607 1-663); conditions: protein: recombinant; tags: N-terminal GST; dsDNA, one strand shown
Procedure, shortened: as §1

ELK4 = target: T3, ELK4 (Homo sapiens, UniProt P28324-2 1-405); conditions: protein: recombinant; tags: N-terminal GST; dsDNA, one strand shown
T3 sequence: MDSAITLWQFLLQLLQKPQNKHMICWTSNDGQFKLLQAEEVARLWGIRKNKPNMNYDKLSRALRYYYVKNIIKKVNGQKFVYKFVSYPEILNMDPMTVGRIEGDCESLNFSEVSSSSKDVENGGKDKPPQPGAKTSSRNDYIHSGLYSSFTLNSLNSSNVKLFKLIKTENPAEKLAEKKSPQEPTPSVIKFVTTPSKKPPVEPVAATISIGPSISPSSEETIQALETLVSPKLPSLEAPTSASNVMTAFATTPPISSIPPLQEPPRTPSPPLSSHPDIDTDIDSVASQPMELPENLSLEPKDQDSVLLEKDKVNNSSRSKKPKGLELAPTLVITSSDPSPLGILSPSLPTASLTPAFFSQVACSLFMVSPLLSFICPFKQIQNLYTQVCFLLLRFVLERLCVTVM
Procedure, shortened: as §1

ETV2 = target: T4, ETV2 (Homo sapiens, UniProt O00321 1-342); conditions: protein: recombinant; tags: N-terminal GST; dsDNA, one strand shown
T4 sequence: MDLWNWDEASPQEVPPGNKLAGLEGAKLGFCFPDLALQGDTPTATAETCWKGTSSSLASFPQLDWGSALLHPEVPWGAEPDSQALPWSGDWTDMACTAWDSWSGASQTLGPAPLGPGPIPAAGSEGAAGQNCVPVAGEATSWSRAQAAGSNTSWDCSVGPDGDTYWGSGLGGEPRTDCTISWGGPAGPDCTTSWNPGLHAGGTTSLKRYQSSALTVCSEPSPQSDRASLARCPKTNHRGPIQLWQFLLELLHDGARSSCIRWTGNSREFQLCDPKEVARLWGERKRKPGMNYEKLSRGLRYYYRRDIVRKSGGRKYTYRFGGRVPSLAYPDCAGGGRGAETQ
Procedure, shortened: as §1

ELF3 = target: T5, ELF3 (Homo sapiens, UniProt P78545 1-371); conditions: protein: recombinant; tags: N-terminal GST; dsDNA, one strand shown
T5 sequence: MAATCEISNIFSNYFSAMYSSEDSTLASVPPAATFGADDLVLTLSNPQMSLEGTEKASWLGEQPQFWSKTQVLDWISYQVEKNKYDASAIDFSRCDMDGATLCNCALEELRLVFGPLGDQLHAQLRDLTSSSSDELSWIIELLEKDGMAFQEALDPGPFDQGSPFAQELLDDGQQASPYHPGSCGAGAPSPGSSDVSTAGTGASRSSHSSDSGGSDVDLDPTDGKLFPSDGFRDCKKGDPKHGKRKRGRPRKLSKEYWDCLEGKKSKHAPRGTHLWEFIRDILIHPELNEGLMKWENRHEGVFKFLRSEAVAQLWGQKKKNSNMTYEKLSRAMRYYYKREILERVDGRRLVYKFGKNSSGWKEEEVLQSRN
Procedure, shortened: as §1

ETV1 = ETV1 (Homo sapiens, UniProt P50549 1-477); conditions: protein: recombinant; tags: N-terminal GST; dsDNA, one strand shown
Procedure, shortened: as §1

Sequence of ETV1 (P50549 whole entry): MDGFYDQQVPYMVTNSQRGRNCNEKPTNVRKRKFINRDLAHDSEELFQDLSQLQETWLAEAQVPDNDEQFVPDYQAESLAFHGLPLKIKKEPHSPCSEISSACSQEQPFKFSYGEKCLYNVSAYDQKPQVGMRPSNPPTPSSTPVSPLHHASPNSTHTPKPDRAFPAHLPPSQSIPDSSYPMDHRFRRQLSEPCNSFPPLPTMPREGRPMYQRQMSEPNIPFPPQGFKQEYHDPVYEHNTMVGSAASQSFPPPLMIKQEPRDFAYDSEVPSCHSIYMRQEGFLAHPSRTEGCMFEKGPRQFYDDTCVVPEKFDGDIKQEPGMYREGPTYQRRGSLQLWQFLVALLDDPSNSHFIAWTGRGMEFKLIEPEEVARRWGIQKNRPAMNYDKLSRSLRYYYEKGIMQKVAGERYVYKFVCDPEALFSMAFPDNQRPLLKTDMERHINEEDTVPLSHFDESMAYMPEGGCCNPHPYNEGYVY
Sequence of ETV5 (P41161 whole entry): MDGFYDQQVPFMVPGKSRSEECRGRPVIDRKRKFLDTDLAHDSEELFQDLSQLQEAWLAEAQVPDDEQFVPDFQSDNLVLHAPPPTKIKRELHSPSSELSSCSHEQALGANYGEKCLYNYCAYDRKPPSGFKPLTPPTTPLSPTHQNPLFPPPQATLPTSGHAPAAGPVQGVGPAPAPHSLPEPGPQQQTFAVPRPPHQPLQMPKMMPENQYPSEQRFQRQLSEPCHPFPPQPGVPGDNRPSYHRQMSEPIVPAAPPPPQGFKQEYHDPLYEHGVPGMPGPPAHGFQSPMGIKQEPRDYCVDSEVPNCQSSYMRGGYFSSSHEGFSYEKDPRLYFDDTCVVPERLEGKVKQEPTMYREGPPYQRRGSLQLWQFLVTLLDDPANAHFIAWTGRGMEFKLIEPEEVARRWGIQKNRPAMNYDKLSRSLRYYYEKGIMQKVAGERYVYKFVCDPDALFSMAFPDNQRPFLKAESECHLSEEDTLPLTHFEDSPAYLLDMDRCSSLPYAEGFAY
Sequence of ELF4 (Q99607 whole entry): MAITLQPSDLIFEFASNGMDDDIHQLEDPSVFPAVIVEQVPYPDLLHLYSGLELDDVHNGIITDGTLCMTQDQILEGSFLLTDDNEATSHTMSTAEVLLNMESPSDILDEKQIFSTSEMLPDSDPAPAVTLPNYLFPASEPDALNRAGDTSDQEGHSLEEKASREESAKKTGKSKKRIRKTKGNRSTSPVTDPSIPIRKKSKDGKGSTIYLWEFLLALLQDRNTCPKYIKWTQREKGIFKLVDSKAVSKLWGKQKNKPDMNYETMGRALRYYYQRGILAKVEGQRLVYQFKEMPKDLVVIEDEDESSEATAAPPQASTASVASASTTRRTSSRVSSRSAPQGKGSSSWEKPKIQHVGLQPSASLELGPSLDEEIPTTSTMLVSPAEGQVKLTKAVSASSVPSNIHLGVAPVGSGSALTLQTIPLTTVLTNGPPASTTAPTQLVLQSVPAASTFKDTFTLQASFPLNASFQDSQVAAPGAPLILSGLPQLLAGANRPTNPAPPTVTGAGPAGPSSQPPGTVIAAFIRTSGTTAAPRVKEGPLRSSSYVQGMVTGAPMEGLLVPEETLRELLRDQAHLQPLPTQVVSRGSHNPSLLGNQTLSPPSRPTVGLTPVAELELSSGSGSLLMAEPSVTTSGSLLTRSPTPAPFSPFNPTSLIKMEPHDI
Sequence of HSF1 (Q00613 whole entry): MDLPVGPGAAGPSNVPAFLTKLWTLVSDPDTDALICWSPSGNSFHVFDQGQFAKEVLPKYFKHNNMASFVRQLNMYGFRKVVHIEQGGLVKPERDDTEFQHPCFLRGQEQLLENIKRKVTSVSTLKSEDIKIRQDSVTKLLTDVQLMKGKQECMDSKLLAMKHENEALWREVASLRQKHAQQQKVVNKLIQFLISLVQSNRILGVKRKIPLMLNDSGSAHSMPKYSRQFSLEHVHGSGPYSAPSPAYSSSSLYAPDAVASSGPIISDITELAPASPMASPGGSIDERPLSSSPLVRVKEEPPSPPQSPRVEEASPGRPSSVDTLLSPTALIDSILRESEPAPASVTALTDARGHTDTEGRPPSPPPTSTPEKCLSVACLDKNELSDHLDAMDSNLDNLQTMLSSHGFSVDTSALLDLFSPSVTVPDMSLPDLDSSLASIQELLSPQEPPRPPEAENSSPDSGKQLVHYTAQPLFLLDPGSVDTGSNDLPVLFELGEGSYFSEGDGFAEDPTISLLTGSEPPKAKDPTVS

Sequence	binding signal (FEV)	binding signal (ETV5)	binding signal (HSF1)	binding signal (SPIC)	binding signal (ELF4)	binding signal (ELK4)	binding signal (ETV2)	binding signal (ELF3)	binding signal (ETV1)
CGCGTC	1.2 fold enrichment (6-mer frequency, TF over GST control)	1.06 fold enrichment (6-mer frequency, TF over GST control)	1.02 fold enrichment (6-mer frequency, TF over GST control)	1.39 fold enrichment (6-mer frequency, TF over GST control)	1.19 fold enrichment (6-mer frequency, TF over GST control)	1.48 fold enrichment (6-mer frequency, TF over GST control)	1.35 fold enrichment (6-mer frequency, TF over GST control)	1.44 fold enrichment (6-mer frequency, TF over GST control)	1.22 fold enrichment (6-mer frequency, TF over GST control)
CACTGC	1.38 fold enrichment (6-mer frequency, TF over GST control)	1.37 fold enrichment (6-mer frequency, TF over GST control)	1.04 fold enrichment (6-mer frequency, TF over GST control)	1.46 fold enrichment (6-mer frequency, TF over GST control)	1.32 fold enrichment (6-mer frequency, TF over GST control)	1.43 fold enrichment (6-mer frequency, TF over GST control)	1.28 fold enrichment (6-mer frequency, TF over GST control)	1.15 fold enrichment (6-mer frequency, TF over GST control)	1.36 fold enrichment (6-mer frequency, TF over GST control)
CACGAC	1.29 fold enrichment (6-mer frequency, TF over GST control)	1.28 fold enrichment (6-mer frequency, TF over GST control)	1.05 fold enrichment (6-mer frequency, TF over GST control)	1.26 fold enrichment (6-mer frequency, TF over GST control)	1.35 fold enrichment (6-mer frequency, TF over GST control)	1.53 fold enrichment (6-mer frequency, TF over GST control)	1.34 fold enrichment (6-mer frequency, TF over GST control)	1.32 fold enrichment (6-mer frequency, TF over GST control)	1.15 fold enrichment (6-mer frequency, TF over GST control)
GCAACT	1.27 fold enrichment (6-mer frequency, TF over GST control)	1.2 fold enrichment (6-mer frequency, TF over GST control)	1.05 fold enrichment (6-mer frequency, TF over GST control)	1.3 fold enrichment (6-mer frequency, TF over GST control)	1.2 fold enrichment (6-mer frequency, TF over GST control)	1.2 fold enrichment (6-mer frequency, TF over GST control)	1.04 fold enrichment (6-mer frequency, TF over GST control)	1.12 fold enrichment (6-mer frequency, TF over GST control)	1.25 fold enrichment (6-mer frequency, TF over GST control)
GAAGTT	1.62 fold enrichment (6-mer frequency, TF over GST control)	1.66 fold enrichment (6-mer frequency, TF over GST control)	1.39 fold enrichment (6-mer frequency, TF over GST control)	1.76 fold enrichment (6-mer frequency, TF over GST control)	1.61 fold enrichment (6-mer frequency, TF over GST control)	1.52 fold enrichment (6-mer frequency, TF over GST control)	1.58 fold enrichment (6-mer frequency, TF over GST control)	1.82 fold enrichment (6-mer frequency, TF over GST control)	1.63 fold enrichment (6-mer frequency, TF over GST control)
AACGAC	1.16 fold enrichment (6-mer frequency, TF over GST control)	1.14 fold enrichment (6-mer frequency, TF over GST control)	1.01 fold enrichment (6-mer frequency, TF over GST control)	1.04 fold enrichment (6-mer frequency, TF over GST control)	1.18 fold enrichment (6-mer frequency, TF over GST control)	1.03 fold enrichment (6-mer frequency, TF over GST control)	1.04 fold enrichment (6-mer frequency, TF over GST control)	1.02 fold enrichment (6-mer frequency, TF over GST control)	1.15 fold enrichment (6-mer frequency, TF over GST control)
AGTTTC	1.23 fold enrichment (6-mer frequency, TF over GST control)	1.33 fold enrichment (6-mer frequency, TF over GST control)	1.38 fold enrichment (6-mer frequency, TF over GST control)	1.16 fold enrichment (6-mer frequency, TF over GST control)	1.2 fold enrichment (6-mer frequency, TF over GST control)	1.13 fold enrichment (6-mer frequency, TF over GST control)	1.21 fold enrichment (6-mer frequency, TF over GST control)	1.14 fold enrichment (6-mer frequency, TF over GST control)	1.29 fold enrichment (6-mer frequency, TF over GST control)
TGTACA	1.24 fold enrichment (6-mer frequency, TF over GST control)	1.17 fold enrichment (6-mer frequency, TF over GST control)	1.01 fold enrichment (6-mer frequency, TF over GST control)	1.45 fold enrichment (6-mer frequency, TF over GST control)	1.36 fold enrichment (6-mer frequency, TF over GST control)	1.17 fold enrichment (6-mer frequency, TF over GST control)	1.19 fold enrichment (6-mer frequency, TF over GST control)	1.01 fold enrichment (6-mer frequency, TF over GST control)	1.15 fold enrichment (6-mer frequency, TF over GST control)
GAACAC	1.08 fold enrichment (6-mer frequency, TF over GST control)	1.08 fold enrichment (6-mer frequency, TF over GST control)	1.21 fold enrichment (6-mer frequency, TF over GST control)	1.18 fold enrichment (6-mer frequency, TF over GST control)	1.13 fold enrichment (6-mer frequency, TF over GST control)	1.17 fold enrichment (6-mer frequency, TF over GST control)	1.33 fold enrichment (6-mer frequency, TF over GST control)	1.13 fold enrichment (6-mer frequency, TF over GST control)	1.18 fold enrichment (6-mer frequency, TF over GST control)
TGACAT	1.23 fold enrichment (6-mer frequency, TF over GST control)	1.26 fold enrichment (6-mer frequency, TF over GST control)	1.01 fold enrichment (6-mer frequency, TF over GST control)	1.07 fold enrichment (6-mer frequency, TF over GST control)	1.24 fold enrichment (6-mer frequency, TF over GST control)	1.3 fold enrichment (6-mer frequency, TF over GST control)	1.18 fold enrichment (6-mer frequency, TF over GST control)	1.25 fold enrichment (6-mer frequency, TF over GST control)	1.23 fold enrichment (6-mer frequency, TF over GST control)
GAAGAA	1.08 fold enrichment (6-mer frequency, TF over GST control)	1.16 fold enrichment (6-mer frequency, TF over GST control)	1.46 fold enrichment (6-mer frequency, TF over GST control)	1.18 fold enrichment (6-mer frequency, TF over GST control)	1.15 fold enrichment (6-mer frequency, TF over GST control)	1.17 fold enrichment (6-mer frequency, TF over GST control)	1.2 fold enrichment (6-mer frequency, TF over GST control)	1.26 fold enrichment (6-mer frequency, TF over GST control)	1.2 fold enrichment (6-mer frequency, TF over GST control)
TCTGAC	1.15 fold enrichment (6-mer frequency, TF over GST control)	1.15 fold enrichment (6-mer frequency, TF over GST control)	1.07 fold enrichment (6-mer frequency, TF over GST control)	1.04 fold enrichment (6-mer frequency, TF over GST control)	1.35 fold enrichment (6-mer frequency, TF over GST control)	1.25 fold enrichment (6-mer frequency, TF over GST control)	1.16 fold enrichment (6-mer frequency, TF over GST control)	1.18 fold enrichment (6-mer frequency, TF over GST control)	1.3 fold enrichment (6-mer frequency, TF over GST control)
GTTTGA	1.13 fold enrichment (6-mer frequency, TF over GST control)	1.19 fold enrichment (6-mer frequency, TF over GST control)	1.03 fold enrichment (6-mer frequency, TF over GST control)	1.25 fold enrichment (6-mer frequency, TF over GST control)	1.13 fold enrichment (6-mer frequency, TF over GST control)	1.28 fold enrichment (6-mer frequency, TF over GST control)	1.22 fold enrichment (6-mer frequency, TF over GST control)	1.15 fold enrichment (6-mer frequency, TF over GST control)	1.2 fold enrichment (6-mer frequency, TF over GST control)
TCCGTC	1.38 fold enrichment (6-mer frequency, TF over GST control)	1.31 fold enrichment (6-mer frequency, TF over GST control)	1.04 fold enrichment (6-mer frequency, TF over GST control)	1.38 fold enrichment (6-mer frequency, TF over GST control)	1.42 fold enrichment (6-mer frequency, TF over GST control)	1.3 fold enrichment (6-mer frequency, TF over GST control)	1.35 fold enrichment (6-mer frequency, TF over GST control)	1.27 fold enrichment (6-mer frequency, TF over GST control)	1.42 fold enrichment (6-mer frequency, TF over GST control)
CGCTCC	1.34 fold enrichment (6-mer frequency, TF over GST control)	1.31 fold enrichment (6-mer frequency, TF over GST control)	1.09 fold enrichment (6-mer frequency, TF over GST control)	1.33 fold enrichment (6-mer frequency, TF over GST control)	1.38 fold enrichment (6-mer frequency, TF over GST control)	1.41 fold enrichment (6-mer frequency, TF over GST control)	1.36 fold enrichment (6-mer frequency, TF over GST control)	1.3 fold enrichment (6-mer frequency, TF over GST control)	1.26 fold enrichment (6-mer frequency, TF over GST control)
ATGGGC	1.28 fold enrichment (6-mer frequency, TF over GST control)	1.25 fold enrichment (6-mer frequency, TF over GST control)	1.03 fold enrichment (6-mer frequency, TF over GST control)	1.35 fold enrichment (6-mer frequency, TF over GST control)	1.35 fold enrichment (6-mer frequency, TF over GST control)	1.49 fold enrichment (6-mer frequency, TF over GST control)	1.17 fold enrichment (6-mer frequency, TF over GST control)	1.24 fold enrichment (6-mer frequency, TF over GST control)	1.19 fold enrichment (6-mer frequency, TF over GST control)
